An excerpt weighted towards active compounds, which were near 2.2% of everything screened.
Mito fusion yeast: mitochondrial division inhibition or fusion activation. S. cerevisiae fusion-defective mutant growth rescue, CellTiterGlo 48 h. Potency, µM (top dose mostly 46.1 µM), for the others: at the highest dose growth rescue (activation), most hits filed as activators. 0.23% of 320,000 active. AID 485298; note: % of control where 0% means no effect; nearly all actives have a fitted effect of over 45% in size
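Luminescent cell viability in 1536-well qHTS format served as the measure of rescued growth in ts fusion-mutant S. cerevisiae cultured on non-fermentable YPEG for 48 hours at 37C.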
TDP-43 yeast inh: TDP-43 toxicity inhibition in yeast | TDP-43 expressing yeast growth rescue, BacTiter-Glo, 24 h | Potency, µM (doses to about 46.1 µM), inactives show at the highest dose growth rescue (activation), hits mostly activators | 1.8% of 410,000 active; note: % of control where 0% means no effect; nearly all actives have a fitted effect of over 50% in size
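Cell-based yeast growth screen: TDP-43 expression induced in galactose, inoculum OD600=0.02 after raffinose pregrowth to mid-log. Read-out BacTiter-Glo luminescence at 24 hr, 30 deg C; inhibition of toxicity seen as signal increase.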
FUS yeast rescue: rescues growth of FUS-expressing yeast. S. cerevisiae FUS-expressing, growth rescue, OD600, 24 h. Potency, µM (series often up to 76.6 µM), actives largely listed as activators. 0.24% of 390,000 active;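 note: plate controls were DMSO vehicle for no effect and reference control for full effect; nearly all actives have a fitted effect of over 55% in size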
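Compound concentration series was pinned onto galactose-induced FUS-expressing yeast seeded at OD 0.005. Plates sat 24hr at 30C; absorbance at 600 nm gave growth. DMSO served as background control.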
aSyn yeast inh: rescues yeast growth from alpha-synuclein toxicity; Yeast expressing alpha-synuclein, growth rescue, BacTiter-Glo, 24 h; AID 652106; 0.14% of 370,000 active; Potency, µM (series often up to 46.1 µM), for inactives: at the highest dose growth rescue (activation), hits mostly activators; note: % of control where 0% means no effect; nearly all actives have a fitted effect of over 65% in size
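Rescue of yeast growth: cells expressing toxic alpha-synuclein, induced in galactose at OD600 0.02, incubated with compound 24 h at 30 C. ATP luminescence quantified growth; inhibitors of toxicity appear as activators.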
Abeta rescue: compounds reversing amyloid beta toxicity in yeast. yeast expressing A-beta42, growth rescue, OD600, 48 h; response scale: 0% DMSO, 100% iron-clioquinol control. Potency, µM (highest dose often 46.1 µM), hits mostly activators. 0.063% of 410,000 active; note: nearly all actives have a fitted effect of over 55% in size
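Yeast A-beta toxicity model in growth medium with pinned compounds, 48 h at 30 C; growth read as absorbance at 600 nm. Normalized to FeCl3/clioquinol equimolar mix (positive) and DMSO (negative).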
Starred values were filed as active, the others as inactive; i = inactive; ? = inconclusive; . = no result given; ! = not active in a repeat; [ ] = dose if it differs, or a comment. Calls come from the whole dose curve; as a rule, active = well fitted curve in the direction sought with a large enough effect; inconclusive = small, poorly fitted or top-dose-only effect, or another doubt; inactive = no such curve, though single readings can be large; an effect the other way counts as inactive or inconclusive. Potency is the fitted concentration of half-maximal effect.

SMILES	Mito fusion yeast	TDP-43 yeast inh	FUS yeast rescue	aSyn yeast inh	Abeta rescue
COc1cccc(CNC(=O)c2ccc(Cl)c(S(=O)(=O)N3CCOCC3)c2)c1	-1%	17%	i	-4%	i
CCOC(=O)c1[nH]c2ccccc2c1NC(=O)c1ccccc1F	.	?	i	.	i
Cc1cc(NS(=O)(=O)c2ccc(NC(=O)CSc3nnc(-c4cnccn4)n3-c3ccccc3)cc2)nc(C)n1	.	.	i	.	.
O=C1c2ccccc2NC(c2c(Cl)cccc2Cl)N1Cc1ccccc1 (stereo not drawn)	11%	25µM*	i	-10%	i
COC(=O)CCc1c[nH]c2ccc([N+](=O)[O-])cc12	.	14%	i	11%	i
CSc1nc(N)c2ncn([C@@H]3O[C@H](COP(=O)(O)OP(=O)(O)O)C(O)[C@H]3O)c2n1 (stereo partly drawn)	-58%	.	.	-5%	.
O=C(Nc1cc(Sc2nc3ccccc3s2)cc([N+](=O)[O-])c1)c1ccccc1	?	0%	.	4%	i
C1=Cc2ccccc2/C1=C\c1cccc(/C=C2\C=Cc3ccccc32)c1	.	.	.	-3%	.
Cc1cc(C)c(C#N)c(SCC(=O)c2cccs2)n1	11%	2.8µM*	i	12%	i
Cc1cc(C)c(OCC(=O)Nc2cccc(-c3nc4ncccc4o3)c2)c(Br)c1	.	24%	i	.	i
CCOC(=O)c1ccc(NC(=O)CC2C(=O)N(c3ccc(F)cc3)C(=O)N2Cc2ccc3c(c2)OCO3)cc1 (stereo not drawn)	.	2%	40µM*	.	i
CC1(C(=O)NS(=O)(=O)c2cccc(F)c2)CCN1C(=O)c1ccccc1CCc1ccccc1 (stereo not drawn)	.	?	i	-26%	i
COc1ccccc1-c1noc(-c2ccc(N3CCN(C)CC3)c([N+](=O)[O-])c2)n1	.	0%	i	.	i
CCOc1ccc(C(C(=O)NC2CCCC2)N(CCCO)C(=O)c2ccc(-c3ccccc3)[nH]2)cc1 (stereo not drawn)	-1%	-13%	35µM*	0%	i
O=C(CSc1ccc2c(c1)OCCO2)Nc1ncccc1O	-1%	11%	i	2%	i
CC(C)(C)C(=O)NC(=S)Nc1ccc(Cl)c(C(=O)O)c1	9%	-12%[1.82 µM]	i	13%	i
CCOc1ccc(OC(=O)c2cccnc2)cc1	-2%	16µM*	i	0%	i
CCCOc1ccc(CNC(=O)Cn2cc3c(n2)-c2c(oc(C(=O)N4CCOCC4)c2C)CC3)cc1	.	0%	i	.	i
COc1ccc(N=C2SCC(=O)N2Cc2ccccc2)cc1	0%	13µM*	i	-14%	i
C(=Nc1cnc2ccccc2c1)c1ccncc1	.	.	.	4%	.
CCOC(=O)c1nnn(-c2nonc2N)c1CSc1ccc(C)cc1	?	22µM*	i	15%	i
COc1ccccc1C(C(=O)NC1CCCC1)N(C(=O)c1csnn1)C1CC1 (stereo not drawn)	3.2µM*	-11%	i	3%	i
Cc1ccc(C(=O)Oc2coc(CSc3ncccn3)cc2=O)cc1[N+](=O)[O-]	.	.	i	.	.
CCn1c(COc2cccc(C)c2)nnc1SCC(=O)Nc1cccc(C(=O)OC)c1	3%	20µM*	i	6%	i
O=C1C(=Cc2ccco2)C(=O)c2ccccc21	-1%	22µM*	.	13%	i
SMILES	Mito fusion yeast	TDP-43 yeast inh	FUS yeast rescue	aSyn yeast inh	Abeta rescue
CC1C(=O)N(Cc2cn(Cc3ccco3)nn2)CCS(=O)(=O)N1Cc1ccc(-c2ccc(Cl)c(Cl)c2)cc1 (stereo not drawn)	.	35µM*	?	?	i
CCN(C(=O)C1CCCN1S(=O)(=O)c1cccnc1)c1ccccc1 (stereo not drawn)	.	.	i	.	.
COc1ccc(-c2nc3c(C)cc(Br)cn3c2Cc2cccc(F)c2)cc1OC	.	16µM*	?	7%	i
CCCCCCCCN1C(=O)[C@H](CC(=O)NCc2ccc(OC)c(OC)c2)C[C@@]2(C(=O)OC)CCCCC=C12	.	20µM*	?	17%	i
NC(=O)c1cccc(-c2ccnc3c2CC(C(=O)Nc2cccc(C(F)(F)F)c2)O3)c1 (stereo not drawn)	.	5%	i	-3%	i
CCN1CCN(CCNC(=O)c2ccc3c(c2)N(Cc2cccc(Cl)c2)C(=O)c2ccccc2S3=O)CC1 (stereo not drawn)	-5%	-11%	i	-2%	i
CC(C)OC(=O)NCCOC(=O)Nc1ccc(Cl)c(Cl)c1	-1%	11µM*	i	9%	i
CC[n+]1cccc(Br)c1	.	.	.	-5%	.

Source: PubChem BioAssay (National Center for Advancing Translational Sciences (NCATS))
